Test results as given in the supplement of paper PMC6555819.

Legend:
Assay in all cases: PBM binding z-score (relative to random genomic background probes); higher = stronger binding; sequences stand for … in GC…GCGATTGACAGCGTAGAATGAAGG
[1] = system: PPARg:RXRa DBDmut IVT, anti-RXR (DBD mutation: RXRa K156A/R161A, NR concentration 270 nM, RXRa partner concentration 90 nM)
In short: (§1)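 On custom Agilent 4×180K arrays, double-stranded probes with 34-nt variable regions carried direct-repeat seeds, single-nucleotide variants, half-site ablations or random human genomic background. Ligand-free nuclear receptor dimers were applied for 1 h, and binding was read with antibodies against each partner (one per run). Binding z-scores come from regression-normalized fluorescence, with the random background probes as reference.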

[2] = system: PPARg:RXRa IVT, anti-PPARg (NR concentration 270 nM, RXRa partner concentration 90 nM)
In short: as §1

[3] = system: PPARg DBDmut:RXRa IVT, anti-PPARg (DBD mutation: PPARg1 K132A/R137A, NR concentration 270 nM, RXRa partner concentration 90 nM)
In short: as §1

[4] = system: PPARg DBDmut IVT, anti-PPARg (DBD mutation: PPARg1 K132A/R137A, NR concentration 270 nM)
In short: as §1

[5] = system: PPARg homodimer (NR concentration 180 nM)
In short: as §1

[6] = system: PXR:RXRa (NR concentration 270 nM, RXRa partner concentration 90 nM)
In short: as §1

[7] = system: PXR homodimer (NR concentration 270 nM)
In short: as §1

[8] = system: RARa:RXR (NR concentration 270 nM, RXRa partner concentration 90 nM)
In short: as §1

[9] = system: RARa homodimer (NR concentration 270 nM)
In short: as §1

[10] = system: RARb:RXRa (NR concentration 270 nM, RXRa partner concentration 90 nM)
In short: as §1

Sequence	PBM binding z-score [1]	PBM binding z-score [2]	PBM binding z-score [3]	PBM binding z-score [4]	PBM binding z-score [5]	PBM binding z-score [6]	PBM binding z-score [7]	PBM binding z-score [8]	PBM binding z-score [9]	PBM binding z-score [10]
GCAGACAGGTGAAACGCAGGTAACTCCGGGTGGC	0.8	0.556	0.467	-0.826	-0.848	-0.493	-0.692	0.064	-0.954	0.484
GCTCGAAGGACAAGGTCAGAGCTTTGTCCGTAGA	-0.135	0.583	-0.7	-0.691	0.73	1.59	-0.626	2.28	-0.618	3.44
ATCTCTAGGTAAGACTCAGTTCAGTGATGAACGC	1.78	1.28	1.15	1.33	1.36	0.974	1.63	0.24	0.763	0.357
CGTCCAAGTTCAACTAAGGTAACGTAAAGCACGC	0.15	1.1	0.262	0.451	1.83	4.44	2.78	2.38	0.942	3.63
AGAATGAGGTTAAGATCAGGGAAACAGAATACAT	2.82	2.83	1.43	0.885	0.847	1.38	0.732	2.08	0.481	2.01
AGTCAAAGTTCACTAGGTAACTTAAGATTCAGCT	2.47	4.8	2.06	1.17	1.24	4.02	2.95	3.07	1.01	4.73
TCTTGTACATCAATAGAGGTTAAGAAAGTGCGCT	1.8	1.66	1.53	1.13	0.454	2.94	0.485	1.98	0.123	1.08
ACTTACGGGTCAACGAGGTTATCGCACGCGTATA	4.15	4.2	2.65	1.38	3.14	5.58	4.21	5.88	0.958	4.4
TCATATAGGTAAAGGGGAAAGTCGAACGATATGA	4.16	2.85	1.41	1.19	0.621	0.551	0.506	0.562	0.996	0.83
AGTCAAAGTTCAGGATGAGGTAACGTAAAGCACG	0.224	2.35	0.915	0.721	2.23	3.14	1.49	3.09	0.768	4.37
TCATATAGGTAACTGCTAGGTGAAAGTCCGATCT	4.55	3.78	1.12	0.94	1.15	0.43	0.184	0.789	0.623	0.705
CAAGCTAGGTCACAGAGGTCAAAGTCCGTGCGTA	5.16	5.87	0.564	0.34	6.23	6.96	12.1	8.03	2.55	5.47
GCAGACAGGTGAAACGCAGTTAACTCAGGGTGGC	0.917	0.29	-1.71	-0.986	-0.869	-0.255	-0.841	0.164	-0.965	0.589
TCATATAGGTTAATGCTAGGTGAAAGTCCGATCT	4.99	4.12	1.41	0.726	1.47	1.13	0.465	1.52	1.51	1.43
GCGACTGGGGCATCAGCAGGTCACCATAACTTAA	4	4.06	-0.0316	-0.625	2.67	2.2	0.0166	3.04	0.0286	2.53
AGAATGAGGTTACCAATGATCAGGGAAACGCTTG	3.69	3.24	1.14	0.416	0.494	1.05	-0.11	1.83	0.362	2.03
ATACCAAGATGATCGTGAGGTCGTTGATACTAAC	0.165	0.114	0.181	0.947	0.378	1.67	1.32	1.35	0.361	0.547
GTTAGTTGGTCAGTAAAAGGTCACACACCGGTCG	2.02	3.66	1.57	0.79	5.74	5.26	1.74	6.27	3.99	4.39
TCTGCTAGGTCAACGATCGTCAGCTAATCTGCTA	4.39	4.24	-0.071	-0.625	0.478	0.836	-0.972	1.79	-1.13	3.96
ATAGAAAGGTCGACGAGGTGAGTATACACCGTTT	0.284	1.82	1.11	0.417	1.76	2.87	0.566	3.6	0.784	3.72
CGTCCAAGGTCAGCAGTTCAGTGAAAGCGACGTG	2.51	2.84	0.0799	0.847	1.67	3.52	1.29	3.96	0.38	5.29
TCTCTTAGTTGAAGGGCAACCGACGAGTCCGTTT	2.62	0.645	0.259	0.537	0.739	0.86	0.261	0.472	0.622	1.63
